In PubChem BioAssay AID431 (Sanford-Burnham Center for Chemical Genomics, 2006):
About 1,100 (1.7%) of roughly 63,000 compounds were called active.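 The calls were made as follows: active = compounds whose percent cytotoxicity in the single-dose primary screen, scaled between solvent and toxic-drug controls, exceeds 50; inactive = the rest.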 What follows is part of a selection rich in actives, with near analogues and random picks from the rest. Results with a measured potency or affinity are listed apart.

Test: cytotoxicity in KRAS-transformed pancreatic duct cells, primary screen, cell-based, fluorescence, HTS (AID 431);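 also: 0% = DMSO solvent wells and 100% = doxorubicin-treated wells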
Details: HPDE-C7K KRASV12 cells, Alamar Blue viability, 48 h; at 10 µM; stronger effect = higher value

Compound | cytotoxicity
N#Cc1c(N2CCCCC2)nc(N2CCCCC2)c2c1CCN(Cc1ccccc1)C2 | -4.7% (inactive)
COc1ccccc1OCc1ccc(C(=O)n2nc(C)c(Cl)c2C)o1 | -1.6% (inactive)
O=c1cc(-c2ccccc2)[nH]n1-c1nc2ccccc2s1 | 79% (active)
Cc1csc2ncc(C(=O)NCc3ccccn3)c(=O)n12 | -11.8% (inactive)
CC1(C)CC(=O)C(C=Nc2cccnc2)=C(O)C1 | 7.1% (inactive)
CCc1ccc2[nH]c(=O)c(CN(CCO)C(=O)NCc3ccccc3)cc2c1 | -4.1% (inactive)
COc1ccc(C)cc1NC(=O)c1nnn(Cc2cc(C)ccc2C)c1N | -4% (inactive)
Cc1cc(NC(=O)CN2CCN(c3ncccn3)CC2)no1 | -2.6% (inactive)
COC(=O)c1ccccc1NC(=O)CSc1nnnn1C1CCCCC1 | 0.6% (inactive)
COc1ccc(C2C3=C(CCCC3=O)Nc3nc(C(F)(F)F)nn32)cc1OC (stereo not drawn) | -12.5% (inactive)
Cc1ccc(-c2nc(-c3ccccc3)no2)c(Cl)c1 | -2.7% (inactive)
COc1ccc(S(=O)(=O)Cc2ccc(C(=O)NC3CC3)o2)cc1 | -11.3% (inactive)
CN(C(=O)c1ccc2c(=O)n3c(nc2c1)CCCCC3)c1ccccc1 | -5.5% (inactive)
COc1ccc(S(=O)(=O)N(C)CC(=O)Nc2cccc(C(C)=O)c2)cc1 | -14.2% (inactive)
COc1ccc(Oc2c(C)oc3cc(OC(=O)N4CCOCC4)ccc3c2=O)cc1 | -5% (inactive)
O=C(Nc1ccc(O)cc1)c1ccc(C(=O)c2ccccc2)o1 | -1.3% (inactive)
c1ccc(-c2ccc(-c3ccccn3)nn2)nc1 | 7.3% (inactive)
O=C(OC(C(=O)NCC1CCCO1)c1ccccc1F)c1ccco1 (stereo not drawn) | 8.7% (inactive)
O=C(C1CCN(S(=O)(=O)c2cccc3cccnc23)CC1)N1CCCC1 | 3.6% (inactive)
CCCCCc1cc(O)c2c(C)cc(=O)oc2c1 | 39.2% (inactive)
CN(C)c1ccc(CN2CCCC(O)C2)cc1 (stereo not drawn) | 4.1% (inactive)
CCOC(=O)c1c(N)sc2c(OC)c(Br)ccc12 | 58.8% (active)
O=C(CCN1c2ccccc2Sc2ccccc21)OCc1nnc(-c2ccccc2)o1 | 3.5% (inactive)
Cn1c(=O)c2c(SCc3cccnc3)nc(C3CC3)nc2n(C)c1=O | -15.9% (inactive)
CC1=C(C(=O)Nc2ccccc2)C(c2ccco2)C(C#N)=C(SCc2ccccc2)N1 (stereo not drawn) | 57.7% (active)

Compound | cytotoxicity
O=C(NCc1ccncc1)c1c(F)c(F)c(F)c(F)c1F | -8.2% (inactive)
COc1ccc(CCN(Cc2cc3cc4c(cc3[nH]c2=O)OCO4)C(C)=O)cc1OC | -1.5% (inactive)
C=CCc1ccccc1OCC(O)CN1CCN(c2ccccc2OC)CC1 (stereo not drawn) | 6.9% (inactive)
c1csc(-c2nn3c(C4COc5ccccc5O4)nnc3s2)c1 (stereo not drawn) | -1.6% (inactive)
CC(C)(C)Cc1nc(-c2ccccn2)no1 | -9.1% (inactive)
c1ccc2c(c1)oc1c(Nc3ccc4c(c3)OCO4)ncnc12 | -23.6% (inactive)
CCC(=O)Nc1cc(-c2nn(C)c(=O)c3ccccc23)ccc1N1CCCCC1 | 2% (inactive)
CCNC(=O)c1cc2c(=O)n3cccc(C)c3nc2n(CCc2ccccc2)c1=N | 66.8% (active)
COC(=O)C1=C(C)N=C2SCCC(=O)N2C1c1cccs1 (stereo not drawn) | 12.3% (inactive)
CCCn1nc(NC(=O)c2cccs2)c2cc3cc(OC)ccc3nc21 | -25.3% (inactive)
CCOC(=O)C1=C(C)NC(SCc2cc(=O)[nH][nH]2)=C(C#N)C1c1cccs1 (stereo not drawn) | 41.8% (inactive)
N#Cc1c(N)nc2c(c1N)CC(=O)N2c1ccccc1-c1ccccc1 | 5.8% (inactive)
C=CCOC(=O)C(C#N)c1nc2ccccc2nc1N1CCN(c2ccccc2OCC)CC1 (stereo not drawn) | 4.2% (inactive)
Cc1c(N(C)C(=O)c2ccco2)c(=O)n(-c2ccccc2)n1C | 8.3% (inactive)
O=C(CC(SCc1ccco1)c1ccc(O)cc1)c1cccs1 (stereo not drawn) | 57.7% (active)
Cc1ccc(S(=O)(=O)CCC(=O)OCC(=O)Nc2cc(C)on2)cc1 | -22.1% (inactive)
Cn1c(Cl)cnc1C1CC(=O)c2cc(Cl)ccc2O1 (stereo not drawn) | 67.1% (active)
COC(=O)c1ccc(-c2nc3ccc(C)cc3o2)cc1 | 54.8% (active)
COc1cccc(C(=O)Nc2nnc(-c3ccc(F)cc3)o2)c1 | 10.3% (inactive)
Cc1ccc2[nH]c3c(N4CCCCCC4)ncnc3c2c1 | 30.4% (inactive)
O=C(NCc1ccccc1)N1CCC(c2nc3ccccc3[nH]2)CC1 | -0.6% (inactive)
CC1(C)Cc2c(sc3nc(SCC(=O)NCc4ccco4)n(-c4ccccc4)c(=O)c23)CS1 | -9.9% (inactive)
Cn1c(NC(=O)c2cccnc2)nc2ccccc21 | 0.4% (inactive)
CCCCCCCC(=O)OCC(=O)[C@@]1(O)CC[C@H]2[C@@H]3CCC4=CC(=O)CC[C@]4(C)[C@H]3[C@@H](O)C[C@@]21C | -2.2% (inactive)
COc1cc2c(=O)n(Cc3ccco3)c(=O)n(CC(=O)c3ccc(Br)cc3)c2cc1OC | 80.3% (active)

Compound | cytotoxicity
Cc1ccc2nsnc2c1S(=O)(=O)N1CCN(C(=O)C2CCCO2)CC1 (stereo not drawn) | -15.6% (inactive)
Cc1cc(N2CCC(C(=O)Nc3ccc(F)cc3)CC2)nc(-c2ccccc2)n1 | -0.7% (inactive)
Cc1ccc(-n2nnnc2SCC(=O)Nc2c(C)n(C)n(-c3ccccc3)c2=O)cc1 | -3.4% (inactive)
CC[C@@H](C)[C@H](NC(=O)OC(C)(C)C)c1nnc(S(=O)(=O)Cc2cc(C)ccc2C)o1 | 46.9% (inactive)
Cc1c(N=C2SCC(=O)N2c2c(C)n(C)n(-c3ccccc3)c2=O)c(=O)n(-c2ccccc2)n1C | 15.2% (inactive)
O=C1CCCc2c1[nH]c1ccccc21 | -0.9% (inactive)
NC(=O)c1ccc(N2CCCCC2)c(N2C(=O)C3C4C=CC(C4)C3C2=O)c1 (stereo not drawn) | 2.5% (inactive)
O=c1cc(CN2CCN(c3ccc(F)cc3)CC2)nc2sccn12 | -7.8% (inactive)
COc1ccccc1NC(=O)N(CCN(C)C)Cc1cc2cc(C)ccc2[nH]c1=O | 19.6% (inactive)
Cc1cccc(C)c1NC(=O)CSc1nnc(-c2ccoc2C)n1C | -5.8% (inactive)
COCCOC(=O)c1[nH]c2c(c1C)C(=O)CC(c1ccc(N(C)C)cc1)C2 (stereo not drawn) | -10.1% (inactive)
CC(C)Cc1nc(N2CCCCC2)c(C#N)c2c1CCC2 | 16.1% (inactive)
COc1cccc(C2=CC(c3cccc(OC)c3OC(F)F)n3nnnc3N2)c1 (stereo not drawn) | -13.8% (inactive)
CC1Cc2ccccc2N1C(=O)c1cc2c(=O)n3ccccc3nc2n1C (stereo not drawn) | 3.6% (inactive)
CCc1nnc(NC(=O)CSc2nnc(Cc3cccn3C)n2C)s1 | 4% (inactive)
O=C(Nc1nccs1)Oc1ccccc1 | 0.7% (inactive)
Cc1cc(N2CCN(C(=O)c3ccco3)CC2)n2nc(C)c(-c3ccccc3)c2n1 | 13.2% (inactive)
Cc1cc2c(c(=O)n1CCN(C)C)C(c1ccc(Br)cc1)C(C#N)=C(N)O2 (stereo not drawn) | 54.2% (active)
CC1=C(C#N)c2nc(N)c(C#N)c(C)c2/C1=C\c1ccccc1 | 107% (active)
CCn1c(SCC(=O)Nc2nc(-c3ccc(C)cc3)cs2)nnc1-c1ccccc1O | 46.4% (inactive)
Oc1ccccc1-c1nc(NCCN2CCOCC2)c2ccccc2n1 | 59.3% (active)
COc1cccc(NC(=O)COC(=O)c2cccnc2)c1 | -8.8% (inactive)
Cc1c(NC(=O)OCCSc2nc(N(C)C)nc(N(C)C)n2)sc(=S)n1C | 66% (active)
CC1CC(C)CN(Cc2nc(N)nc(Nc3ccc4ccccc4c3)n2)C1 (stereo not drawn) | 58.4% (active)
COc1ccc(C2CC(C(F)(F)F)n3nc(C(=O)Nc4ccc5c(c4)OCO5)cc3N2)cc1 (stereo not drawn) | -10.9% (inactive)

Compound | cytotoxicity
COc1cccc(CNc2nc3ccccc3n2CCN2CCCCC2)c1 | -17.7% (inactive)
COc1ccc(N2CCN(C(c3ccccc3)c3nnnn3Cc3ccc(F)cc3)CC2)cc1 (stereo not drawn) | -7.5% (inactive)
Cn1c(N2CCC(C(N)=O)CC2)nc2c1c(=O)n(Cc1ccc(Cl)cc1)c(=O)n2C | 16.9% (inactive)
CCN(CC)c1nc(-c2cccc(OC)c2O)nc2ccccc12 | -8.4% (inactive)
CC1CN(S(=O)(=O)c2cn(C)c(=O)n(C)c2=O)CC(C)O1 (stereo not drawn) | 14.8% (inactive)
COc1ccccc1C(=O)N1CCN(c2cccc(Cl)c2)CC1 | 31.3% (inactive)
CC(C)CCNC(=O)CN(C(=O)CCC(=O)Nc1ccccn1)c1ccc2c(c1)OCO2 | -9.3% (inactive)
COc1cccc(C2=CC(c3ccc(N(C)C)cc3)n3nnnc3N2)c1 (stereo not drawn) | -3.6% (inactive)
Cn1c(=O)c2c(nc(NCCCN3CCOCC3)n2Cc2ccc(Cl)cc2)n(C)c1=O | -3.3% (inactive)
CC(NC(=O)CSc1ncccn1)c1ccccc1 (stereo not drawn) | 1.8% (inactive)
CS(=O)(=O)N1CCc2cc(S(=O)(=O)Nc3ccc4oc5c(c4c3)CCCC5)ccc21 | 84.6% (active)
COc1ccc(C2C(C(C)=O)=C(C)Nc3ncnn32)cc1OC (stereo not drawn) | -18.7% (inactive)
CCSc1nnc(NC(=O)CSc2nnc(Cc3cccn3C)n2-c2ccc(C)cc2)s1 | 50.6% (active)
CCc1nnc(NC(=O)c2ccc(COc3ccc(C)cc3)o2)s1 | -2.5% (inactive)
COc1ccc(-c2nc(CS(=O)CC(=O)NCC3CCCO3)c(C)o2)cc1 (stereo not drawn) | -1.7% (inactive)
Cc1nn(C(C)(C)C)c(OC(=O)c2cccs2)c1S(=O)(=O)c1ccccc1 | 64% (active)
O=C(CCCC(=O)N(CC(=O)NC1CCCC1)Cc1ccc(F)cc1)Nc1ccccn1 | 14.7% (inactive)
COc1ccc(N2CC(C(=O)NC3CC(C)(C)NC(C)(C)C3)CC2=O)cc1 (stereo not drawn) | -5% (inactive)
CCOC(=O)c1cc2c(c(CSc3nc4ccccc4c(=O)n3Cc3ccco3)c1)OCOC2 | 62.1% (active)
Cn1c(=O)n(-c2ccccc2)c(=O)c2c3c(sc21)COC(C)(C)C3 | -13.9% (inactive)
C=CCn1c(N)c(-c2nc3ccccc3n2C)sc1=S | 50.1% (active)
CSc1nc2sc3c(c2c2nnnn12)CCC3 | 6.6% (inactive)
OCCN(CC(O)Cn1ccc2ccccc21)CC(O)Cn1ccc2ccccc21 (stereo not drawn) | 29.1% (inactive)
